Results taken from PubChem BioAssay.
Activity calls are given as the source filed them. Unless noted, no rule for the calls is given here.

Columns and labels:
[1] = test system: Wnt5a (protein binding on small-molecule microarray); assay: Wnt5a binders on small-molecule microarray, primary screen, biophysical, 635/667 nm fluorescence (AID 1142); conditions: 635 nm fluorescence, higher = more signal;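 also: fluorescence read at 667 nm with signal to noise per printed feature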
[2] = cell viability in Huh7 cells, primary screen, cytotoxicity control for HCV replication inhibitor project, CellTiter-Glo luminescence, basal, 48 h (AID 1143); conditions: Huh7 HCV replicon, higher = more signal, called active from +8 up or from −8 down;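 also: Huh7 hepatoma cells carrying a hepatitis C replication reporter with no stimulus; test concentration not given here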
[3] = P. aeruginosa biofilm formation inhibitors, primary screen, PAO1 strain, BacTiter-Glo luminescence, LB-PBS (AID 1144); conditions: 12 h, higher = more signal
[4] = CREB reporter modulators without forskolin, primary screen, cell-based, PC12, CRE-LacZ reporter, unstimulated (AID 1145); conditions: no forskolin, luminescence, 4.5 h, higher = more signal, called active from +8 up or from −8 down
[5] = CREB reporter modulators under forskolin, primary screen, cell-based, PC12, CRE-LacZ reporter, forskolin-stimulated (AID 1146); conditions: luminescence, 4.5 h, higher = more signal, called active from +8 up or from −8 down;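 also: PC12 cells with 6xCRE LacZ reporter stimulated by forskolin 10 µM; beta-galactosidase reporter signal reflecting CREB driven transcription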
[6] = target: Streptavidin (Streptomyces avidinii) (UniProt P22629); assay: streptavidin binders on small-molecule microarray, primary screen, artefact control for SMM compound annotation, biophysical, 635/667 nm fluorescence (AID 1147); conditions: streptavidin binding, higher = more signal;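 also: signal reflects streptavidin binding to arrayed compounds as a control protein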
[7] = small-molecule binders of probe aInhba, primary screen, biochemical, small-molecule microarray, 635/667 nm fluorescence (AID 1148); conditions: higher = more signal;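 also: score merges 667nm spot fluorescence with signal-to-noise for antibody binding to printed compounds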
Torsin-1A (Homo sapiens) [8] = target: Torsin-1A (Homo sapiens) (UniProt O14656); assay: torsin A binders from cell lysate, primary screen, small-molecule microarray, wild-type, 635/667 nm (AID 1149); conditions: COS7 hTOR1A-WT lysate, 635 nm fluorescence, higher = more signal
Torsin-1A (Homo sapiens) [9] = target: Torsin-1A (Homo sapiens) (UniProt O14656); assay: small-molecule binders of mutant TOR1A in lysate, primary screen, cell lysate, small-molecule microarray, COS7 lysate, 635/667 nm fluorescence (AID 1150); conditions: COS7 hTOR1A mutant lysate, 635 nm fluorescence, higher = more signal;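 also: score pools 667 nm emission and signal to noise measuring lysate protein binding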
[10] = test system: Sonic hedgehog protein (Shh); assay: small-molecule binders of Shh protein, primary screen, biochemical, small-molecule microarray, 635/667 nm fluorescence (AID 1151); conditions: small-molecule microarray binding, 635 nm fluorescence; higher = more signal;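 also: Shh protein binding to compounds spotted on small-molecule microarray slides; score combines spot fluorescence intensity with signal-to-noise across triplicate slides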
[11] = E. coli DRC41 culture turbidity changes, primary screen, E. coli filamentation inducer project, strain DRC41, OD650, 48 h (AID 1152);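 also: E. coli MC1000 strain DRC41 lacking acrAB efflux pump and sulA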; conditions: E. coli DRC41 (acrAB sulA), higher = more signal, called active from +8 up or from −8 down
[12] = small-molecule binders of probe aLefty1, primary screen, biochemical, small-molecule microarray, 635/667 nm fluorescence (AID 1153); conditions: higher = more signal;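 also: score merges spot fluorescence with signal-to-noise ratio from the scanned slide images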
[13] = PSAC antagonists in infected red cells, primary screen, cell-based, P. falciparum Indochina, OD700, 1 h (AID 1154); conditions: P. falciparum Indochina infected RBC osmotic lysis, higher = more signal, called active from +8 up or from −8 down
[14] = PSAC antagonists in infected red cells, primary screen, cell-based, P. falciparum Indochina, OD700, 2 h (AID 1155);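 also: lysis reports solute entry through the parasite surface anion channel PSAC; channel blockers reduce lysis of infected cells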; conditions: P. falciparum Indochina infected erythrocytes, osmotic lysis OD700; higher = more signal, called active from +8 up or from −8 down
[15] = osmotic lysis modulators in infected erythrocytes, primary screen, PSAC antagonist project, cell-based, P. falciparum Indochina, OD700, 3 h (AID 1156); conditions: higher = more signal, called active from +8 up or from −8 down
[16] = PSAC antagonists in infected red cells, primary screen, cell-based, P. falciparum Indochina, OD700, 18 h (AID 1157); conditions: P. falciparum Indochina infected erythrocytes, osmotic lysis OD700, 18 h; higher = more signal, called active from +8 up or from −8 down
[17] = modulators of S6 phosphorylation in cells, primary screen, cell-based, A549, cytoblot, luminescence, serum-stimulated (AID 1158); conditions: A549 phospho-S6 cytoblot, 5 h, higher = more signal;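 also: serum-stimulated A549 lung adenocarcinoma cells; signal is phosphorylated S6 detected by cytoblot immunostaining with HRP secondary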
[18] = target: NADPH oxidase 2 (Homo sapiens) (UniProt P04839); assay: NOX2-dependent H2O2 signal modulators, primary screen, NOX inhibitor project, cell-based, HEK293-NOX2, PMA-stimulated, Amplex Red fluorescence (AID 1159); conditions: 45 min, higher = more signal, called active from +8 up or from −8 down; also: test concentration not given here
[19] = target: NADPH oxidase 4 (Homo sapiens) (UniProt Q9NPH5); assay: NOX4-dependent H2O2 signal modulators, primary screen, NOX inhibitor project, cell-based, HEK293-NOX4, tetracycline-induced, Amplex Red fluorescence (AID 1160); conditions: 45 min, higher = more signal, called active from +8 up or from −8 down
[20] = target: NADPH oxidase 5 (Homo sapiens) (UniProt Q96PH1); assay: NOX5-dependent H2O2 signal modulators, primary screen, NOX inhibitor project, cell-based, HEK293-NOX5, Amplex Red fluorescence (AID 1161); conditions: HEK293-NOX5, ionomycin, 45 min, higher = more signal
Sequence of NADPH oxidase 5 (Homo sapiens) (Q96PH1 whole entry, looked up): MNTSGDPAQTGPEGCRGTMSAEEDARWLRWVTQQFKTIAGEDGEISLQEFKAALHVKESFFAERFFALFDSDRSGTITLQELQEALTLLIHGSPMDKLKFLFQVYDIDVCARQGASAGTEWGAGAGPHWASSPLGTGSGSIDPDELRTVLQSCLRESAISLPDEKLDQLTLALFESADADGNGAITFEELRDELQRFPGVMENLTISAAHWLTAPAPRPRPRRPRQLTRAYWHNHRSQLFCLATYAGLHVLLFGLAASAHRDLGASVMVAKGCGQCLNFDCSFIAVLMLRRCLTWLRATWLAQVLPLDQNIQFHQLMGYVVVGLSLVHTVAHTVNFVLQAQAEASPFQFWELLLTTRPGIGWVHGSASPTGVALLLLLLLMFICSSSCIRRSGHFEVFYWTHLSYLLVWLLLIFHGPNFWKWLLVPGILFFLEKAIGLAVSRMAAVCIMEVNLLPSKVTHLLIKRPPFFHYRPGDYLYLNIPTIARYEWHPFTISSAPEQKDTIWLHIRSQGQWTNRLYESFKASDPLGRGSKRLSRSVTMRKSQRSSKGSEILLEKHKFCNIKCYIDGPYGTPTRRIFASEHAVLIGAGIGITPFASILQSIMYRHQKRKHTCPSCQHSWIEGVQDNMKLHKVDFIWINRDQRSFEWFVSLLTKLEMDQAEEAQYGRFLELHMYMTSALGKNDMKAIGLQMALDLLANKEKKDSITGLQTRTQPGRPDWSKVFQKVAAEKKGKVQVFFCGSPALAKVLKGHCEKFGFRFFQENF

Sequence of NADPH oxidase 2 (Homo sapiens) (P04839 whole entry, looked up): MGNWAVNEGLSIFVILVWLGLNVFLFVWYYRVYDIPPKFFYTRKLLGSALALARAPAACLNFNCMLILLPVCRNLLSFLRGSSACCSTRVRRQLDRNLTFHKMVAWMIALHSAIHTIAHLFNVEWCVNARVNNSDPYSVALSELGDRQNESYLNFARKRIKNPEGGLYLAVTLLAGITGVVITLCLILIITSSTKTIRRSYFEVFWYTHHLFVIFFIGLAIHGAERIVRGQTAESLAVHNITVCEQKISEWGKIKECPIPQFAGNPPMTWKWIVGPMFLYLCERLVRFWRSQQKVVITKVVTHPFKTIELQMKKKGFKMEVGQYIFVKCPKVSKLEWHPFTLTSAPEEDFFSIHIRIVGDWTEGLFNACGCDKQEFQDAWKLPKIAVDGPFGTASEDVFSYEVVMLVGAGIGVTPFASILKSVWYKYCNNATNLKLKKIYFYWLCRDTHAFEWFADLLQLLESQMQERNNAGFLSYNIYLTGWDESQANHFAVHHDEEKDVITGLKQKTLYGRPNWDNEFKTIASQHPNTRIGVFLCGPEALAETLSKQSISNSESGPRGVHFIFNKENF
Sequence of Streptavidin (Streptomyces avidinii) (P22629 whole entry, looked up): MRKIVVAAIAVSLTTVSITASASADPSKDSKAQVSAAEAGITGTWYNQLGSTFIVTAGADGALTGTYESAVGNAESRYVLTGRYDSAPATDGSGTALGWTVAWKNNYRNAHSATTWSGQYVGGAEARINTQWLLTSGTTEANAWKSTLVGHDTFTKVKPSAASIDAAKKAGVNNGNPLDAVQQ
Sequence of Torsin-1A (Homo sapiens) (O14656 whole entry, looked up): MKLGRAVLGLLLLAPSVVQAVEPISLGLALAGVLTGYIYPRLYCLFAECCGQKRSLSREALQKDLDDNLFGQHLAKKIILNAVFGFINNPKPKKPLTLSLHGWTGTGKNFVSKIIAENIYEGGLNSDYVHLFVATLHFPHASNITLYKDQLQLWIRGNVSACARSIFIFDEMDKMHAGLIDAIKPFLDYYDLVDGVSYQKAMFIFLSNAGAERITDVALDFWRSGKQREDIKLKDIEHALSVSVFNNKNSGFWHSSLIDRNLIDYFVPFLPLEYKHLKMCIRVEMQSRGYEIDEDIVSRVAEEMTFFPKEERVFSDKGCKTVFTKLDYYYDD
Sequence of NADPH oxidase 4 (Homo sapiens) (Q9NPH5 whole entry, looked up): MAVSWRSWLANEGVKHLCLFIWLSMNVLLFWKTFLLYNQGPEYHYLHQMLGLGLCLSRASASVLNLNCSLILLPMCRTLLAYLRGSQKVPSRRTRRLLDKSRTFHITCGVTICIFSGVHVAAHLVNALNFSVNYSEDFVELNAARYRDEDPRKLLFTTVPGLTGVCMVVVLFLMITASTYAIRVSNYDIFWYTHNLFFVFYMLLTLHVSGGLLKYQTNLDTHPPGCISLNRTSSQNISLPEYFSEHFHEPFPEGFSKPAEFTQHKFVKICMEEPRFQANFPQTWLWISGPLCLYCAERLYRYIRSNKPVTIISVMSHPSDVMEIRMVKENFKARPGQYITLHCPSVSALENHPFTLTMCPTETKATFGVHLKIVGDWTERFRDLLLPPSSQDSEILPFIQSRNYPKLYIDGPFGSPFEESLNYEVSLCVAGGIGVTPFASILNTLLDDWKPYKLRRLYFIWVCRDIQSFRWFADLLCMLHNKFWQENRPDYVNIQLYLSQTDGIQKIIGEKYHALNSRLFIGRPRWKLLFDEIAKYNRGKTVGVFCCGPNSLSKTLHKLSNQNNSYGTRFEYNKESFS

Row | SMILES | composite z-score [1] | z-score [2] | z-score [3] | z-score [4] | z-score [5] | composite z-score [6] | composite z-score [7] | composite z-score (Torsin-1A (Homo sapiens) [8]) | composite z-score (Torsin-1A (Homo sapiens) [9]) | composite z-score [10] | z-score [11] | composite z-score [12] | z-score [13] | z-score [14] | z-score [15] | z-score [16] | z-score [17] | z-score [18] | z-score [19] | z-score [20]
1 | NC(=O)[C@@]1(CCS(=O)(=O)c2ccccc2)N=C(c2ccc(OCCCO)cc2)O[C@H]1c1ccccc1 | 0.211 | -5.04 (inactive) | 0.814 (inactive) | 0.0451 (inactive) | -1.38 (inactive) | 0.856 | 0.0872 | 0.699 | 0.799 | -1.2 | 1.24 (inactive) | 0.254 | 19.7 (active) | 2.48 (inactive) | 1.4 (inactive) | -0.898 (inactive) | 2.09 | -3.88 (inactive) | -1.85 (inactive) | -1.61
2 | C=C(C(=O)CC[C@@H](OC(=O)c1cccnc1)c1ccc(OCCO)cc1)C(C)C | 0.725 | -8.32 (active) | 0.118 (inactive) | 20 (active) | 0.12 (inactive) | -0.136 | -0.128 | 0.0998 | 0.97 | 1.58 | -1.07 (inactive) | 0.0043 | 3.66 (inactive) | 2.48 (inactive) | -6.06 (inactive) | 0.822 (inactive) | -0.917 | -4.23 (inactive) | -1.19 (inactive) | -1.6
3 | C=C(CCCC)/C(=C/C[C@@H](OC(=O)c1ccncc1)c1ccc(CO)o1)c1cc(C(=O)OC)ccc1OC | 0.079 | -0.605 (inactive) | 0.363 (inactive) | 6.18 (inactive) | 4.24 (inactive) | 0.707 | 0.027 | 0.394 | 1.23 | 1.97 | 0.722 (inactive) | 0.0263 | 8.99 (active) | 1.07 (inactive) | 2.84 (inactive) | 0.454 (inactive) | 0.739 | -0.268 (inactive) | -1.08 (inactive) | -1.52
4 | COC(=O)[C@@]1(Cc2ccc(OC)cc2)[C@H]2c3cc(C(=O)N(C)C)n(CCSCCO)c3C[C@H]2CN1C(=O)c1ccccc1 | 0.706 | -2.19 (inactive) | 0.565 (inactive) | -0.954 (inactive) | 0.325 (inactive) | 0.872 | 0.351 | -0.101 | 0.199 | -0.824 | -0.641 (inactive) | 0.0391 | 2.02 (inactive) | 0.0187 (inactive) | 0.453 (inactive) | 0.641 (inactive) | -0.368 | 0.393 (inactive) | 0.978 (inactive) | -0.24
